Data as given in PubChem BioAssay (NCI).
This is part of a sample that, as a whole, favours compounds with a hit. Of some 79,000 tested, about 15% had one in any assay. Calls of active or inactive are those of the source. No stated cut-off is given here; in the data, active means growth inhibition above about 70%; inactive means the rest.

Tests used:
[1] = NCI Yeast Anticancer Drug Screen. Data for the rad52 strain (AID 147);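 further: 0% = growth of vehicle-treated control cultures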; settings: S. cerevisiae rad52 mutant growth inhibition, active compounds read high
How it was run: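 Read-out: growth inhibition versus vehicle-treated controls. Cells were a DNA repair-deficient yeast strain treated with compounds.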

[2] = NCI Yeast Anticancer Drug Screen. Data for the wt1 strain (AID 149);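 further: 0% = growth of vehicle-treated wt1 cultures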; settings: S. cerevisiae wt1 strain (SPY 50644) growth inhibition, active compounds read high
How it was run: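 Measured: growth of wt1 yeast under compound versus vehicle treatment, reported as inhibition.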

[3] = NCI Yeast Anticancer Drug Screen. Data for the rad50 strain (AID 155);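 further: 0% = growth of vehicle-only cultures of the same strain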; settings: S. cerevisiae rad50 strain growth inhibition, active compounds read high
How it was run: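 Growth of the mutant yeast was measured after compound exposure and referenced to vehicle-treated cultures.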

[4] = NCI Yeast Anticancer Drug Screen. Data for the mec2-1 strain (AID 157); settings: S. cerevisiae mec2-1 strain, active compounds read high
How it was run: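 Yeast mec2-1 mutant treated with compound. Readout: growth inhibition vs vehicle controls.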

[5] = NCI Yeast Anticancer Drug Screen. Data for the rad14 strain (AID 159);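 further: 0% = growth of vehicle-treated control cultures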; settings: S. cerevisiae rad14 strain growth inhibition, active compounds read high
How it was run: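 Here, inhibition of yeast growth was measured after compound exposure, using a strain with a genetic defect in DNA damage repair and vehicle-treated cultures as the reference.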

[6] = NCI Yeast Anticancer Drug Screen. Data for the sgs1 mgt1 strain (AID 161);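 further: 0% = growth of cultures given vehicle only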; settings: S. cerevisiae sgs1 mgt1 strain, active compounds read high
How it was run: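 Mutant yeast exposed to compound; growth scored against vehicle-only wells.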

[7] = NCI Yeast Anticancer Drug Screen. Data for the CLN2oe strain (AID 163);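 further: 0% = growth of vehicle-only control cultures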; settings: S. cerevisiae CLN2oe strain, active compounds read high
How it was run: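 Read-out: yeast growth inhibition, expressed relative to vehicle-only controls. The strain bears an engineered cell-cycle alteration.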

[8] = NCI Yeast Anticancer Drug Screen. Data for the cln2 rad14 strain (AID 165);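 further: 0% = growth equal to vehicle treated cultures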; settings: S. cerevisiae cln2 rad14 strain, active compounds read high
How it was run: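 cln2 rad14 yeast strain; compound exposure; growth inhibition read vs vehicle controls.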

[9] = NCI Yeast Anticancer Drug Screen. Data for the bub3 strain (AID 167); settings: S. cerevisiae bub3 mutant strain, active compounds read high
How it was run: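 Whole-cell yeast assay. The mutant strain was incubated with compounds, and growth inhibition was determined by comparison with vehicle-treated cells.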

[10] = NCI Yeast Anticancer Drug Screen. Data for the wt2 strain (AID 169);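 further: 0% = growth of vehicle-treated yeast cultures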; settings: S. cerevisiae wt2 strain growth inhibition, active compounds read high
How it was run: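 Read-out: growth inhibition versus vehicle-treated control cultures after compound exposure of the yeast strain.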

[11] = NCI Yeast Anticancer Drug Screen. Data for the mlh1 strain (AID 171);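 further: 0% = growth of vehicle-treated control cultures of the same strain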; settings: S. cerevisiae mlh1 strain growth inhibition, active compounds read high
How it was run: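 Read-out: growth inhibition versus vehicle controls. Strain: engineered yeast with a defined DNA repair or cell cycle defect, compound-treated.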

[12] = NCI Yeast Anticancer Drug Screen. Data for the sgs1 strain (AID 173);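 further: 0% = growth of vehicle-only control cultures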; settings: S. cerevisiae sgs1 mutant, active compounds read high
How it was run: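 Read-out: yeast growth inhibition relative to vehicle controls, following compound exposure of a strain with a defined DNA repair/cell cycle alteration.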

[13] = NCI Yeast Anticancer Drug Screen. Data for the mlh1 rad18 strain (AID 175); settings: S. cerevisiae mlh1 rad18 strain growth inhibition, active compounds read high
How it was run: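 Yeast w/ defined DNA-repair lesions; compound exposure; growth vs vehicle controls → % inhibition.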

[14] = NCI Yeast Anticancer Drug Screen. Data for the rad18 strain (AID 177); settings: S. cerevisiae rad18 mutant growth inhibition, active compounds read high
How it was run: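 Readout: growth inhibition vs vehicle controls. Cells: genetically altered yeast strain, DNA repair defect.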

[15] = NCI Yeast Anticancer Drug Screen. Data for the rad50EPP+ strain (AID 151);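 further: 0% = growth of vehicle-treated control cultures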; settings: S. cerevisiae rad50 mutant strain, active compounds read high
How it was run: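 Growth inhibition read against vehicle controls in rad50EPP+ yeast, a strain altered in DNA damage repair, after compound exposure.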

[16] = at 5.0 µM (retest, dose inferred, filed as 0.5)
[17] = at 50.0 µM (retest, dose inferred, filed as 5.0)

Measured: growth inhibition

O=C(NCCCCCN1CCC2(CCCCC2)CC1)C(C1CCCCC1)C1CCCCC1
active: [1]; at 33.0 µM 100% | [1]; at 100.0 µM 97% | [2]; at 33.0 µM 85% | [2]; at 100.0 µM 98% | [3]; at 33.0 µM 97% | [3]; [17] 99% | [3]; at 50.0 µM 99.5% | [3]; at 100.0 µM 99% | [4]; at 33.0 µM 100% | [4]; [17] 98% | [4]; at 50.0 µM 99.3% | [4]; at 100.0 µM 98% | [5]; at 11.0 µM 98% | [5]; at 33.0 µM 99% | [5]; at 100.0 µM 99% | [6]; [17] 99% | [6]; at 50.0 µM 99.6% | [7]; at 11.0 µM 78% | [7]; at 33.0 µM 99% | [7]; at 100.0 µM 99% | [8]; [16] 70% | [8]; [17] 99% | [8]; at 50.0 µM 98.8% | [9]; at 11.0 µM 80% | [9]; at 33.0 µM 99% | [9]; [17] 100% | [9]; at 50.0 µM 99.2% | [9]; at 100.0 µM 99% | [10]; at 33.0 µM 99% | [10]; at 100.0 µM 99% | [11]; at 11.0 µM 76% | [11]; at 33.0 µM 99% | [11]; at 100.0 µM 94% | [12]; at 11.0 µM 86% | [12]; at 33.0 µM 99% | [12]; at 100.0 µM 98% | [13]; [17] 99% | [13]; at 50.0 µM 99.5% | [14]; at 33.0 µM 100% | [14]; at 100.0 µM 98%
inactive: [1]; at 1.2 µM 23% | [1]; at 3.7 µM 5% | [1]; at 11.0 µM 65% | [2]; at 1.2 µM -63% | [2]; at 3.7 µM -5% | [2]; at 11.0 µM 6% | [3]; at 1.2 µM -1% | [3]; at 3.7 µM 11% | [3]; [16] -7% | [3]; at 11.0 µM 46% | [4]; at 1.2 µM 22% | [4]; at 3.7 µM -5% | [4]; [16] -22% | [4]; at 11.0 µM 42% | [5]; at 1.2 µM 11% | [5]; at 3.7 µM 49% | [6]; [16] -15% | [7]; at 1.2 µM -4% | [7]; at 3.7 µM 4% | [9]; at 1.2 µM -2% | [9]; at 3.7 µM 2% | [9]; [16] -17% | [10]; at 1.2 µM -1% | [10]; at 3.7 µM 3% | [10]; at 11.0 µM 45% | [11]; at 1.2 µM 0% | [11]; at 3.7 µM 7% | [12]; at 1.2 µM 2% | [12]; at 3.7 µM 24% | [13]; [16] -3% | [14]; at 1.2 µM 8% | [14]; at 3.7 µM 11% | [14]; at 11.0 µM 69%

O=C1C=CC(=Nc2ccccc2)c2ccccc21
active: [1]; at 100.0 µM 77% | [15]; at 100.0 µM 70% | [3]; at 33.0 µM 88% | [3]; [17] 70% | [3]; at 100.0 µM 85% | [9]; at 33.0 µM 84% | [9]; [17] 94% | [9]; at 50.0 µM 82.3% | [9]; at 100.0 µM 88% | [11]; at 100.0 µM 82% | [13]; [17] 87% | [14]; at 33.0 µM 84% | [14]; at 100.0 µM 80%
inactive: [1]; at 1.2 µM 1% | [1]; at 3.7 µM 5% | [1]; at 11.0 µM 20% | [1]; at 33.0 µM 55% | [2]; at 1.2 µM 8% | [2]; at 3.7 µM 12% | [2]; at 11.0 µM 21% | [2]; at 33.0 µM 38% | [2]; at 100.0 µM 45% | [15]; at 1.2 µM 3% | [15]; at 3.7 µM 8% | [15]; at 11.0 µM 28% | [15]; at 33.0 µM 53% | [3]; at 1.2 µM 3% | [3]; at 3.7 µM 15% | [3]; [16] -8% | [3]; at 11.0 µM 65% | [3]; at 50.0 µM 37.9% | [4]; at 1.2 µM 5% | [4]; at 3.7 µM 10% | [4]; [16] 22% | [4]; at 11.0 µM 19% | [4]; at 33.0 µM 28% | [4]; [17] 43% | [4]; at 50.0 µM 45.3% | [4]; at 100.0 µM 44% | [6]; [16] 30% | [6]; [17] 60% | [6]; at 50.0 µM 31.6% | [7]; at 1.2 µM -2% | [7]; at 3.7 µM -4% | [7]; at 11.0 µM 6% | [7]; at 33.0 µM 43% | [7]; at 100.0 µM 39% | [9]; at 1.2 µM 12% | [9]; at 3.7 µM 37% | [9]; [16] 65% | [9]; at 11.0 µM 62% | [10]; at 1.2 µM 8% | [10]; at 3.7 µM 17% | [10]; at 11.0 µM 35% | [10]; at 33.0 µM 54% | [10]; at 100.0 µM 69% | [11]; at 1.2 µM 3% | [11]; at 3.7 µM 5% | [11]; at 11.0 µM 20% | [11]; at 33.0 µM 67% | [13]; [16] 27% | [13]; at 50.0 µM 36.5% | [14]; at 1.2 µM 2% | [14]; at 3.7 µM 6% | [14]; at 11.0 µM 37%
